Where a name gives a salt, the structure may show the parent alone.
What was measured:
Details in all cases: treatment time: 24 h
A549-ACTB-RAB5A [1] = experiment: lowest phenotypically active concentration; higher = less potent
Procedure, shortened: (§1)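 After 24 h at 0.3, 1, 3 or 9 µM, with four wells per treatment, fifteen gene-edited A549, HepG2 and WPMY1 reporter lines carrying BFP, GFP and RFP/FusionRed were imaged live. Each well's live-cell features were expressed relative to solvent control wells. Deviation required ≥3 of 4 wells past the 95th percentile of control Euclidean distances, and reproducibility a median replicate Pearson correlation over the 95th percentile of non-replicates. Phenotypic activity rested on both.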

A549-CANX-COX4 [2] = experiment: as above
Procedure, shortened: as §1

A549-GM130-SQSTM1 [3] = experiment: as above
Procedure, shortened: as §1

A549-TP53BP1-CLTA [4] = experiment: as above
Procedure, shortened: as §1

A549-TUBA1B-RELA [5] = experiment: as above
Procedure, shortened: as §1

HepG2-TP53BP1-CLTA [6] = experiment: as above
Procedure, shortened: as §1

A549-ACTB-RAB5A [7] = experiment: phenotypically active (imaging signature differs from DMSO and reproducible) at any of 0.3-9 uM (binary (1 = active, 0 = inactive)); higher = active
Procedure, shortened: as §1

A549-CANX-COX4 [8] = experiment: as above
Procedure, shortened: as §1

A549-GM130-SQSTM1 [9] = experiment: as above
Procedure, shortened: as §1

A549-TP53BP1-CLTA [10] = experiment: as above
Procedure, shortened: as §1

A549-TUBA1B-RELA [11] = experiment: as above
Procedure, shortened: as §1

HepG2-ACTB-RAB5A = experiment: as above
Procedure, shortened: as §1

HepG2-CANX-COX4 = experiment: as above
Procedure, shortened: as §1

HepG2-GM130-SQSTM1 = experiment: as above
Procedure, shortened: as §1

HepG2-TP53BP1-CLTA [12] = experiment: as above
Procedure, shortened: as §1

HepG2-TUBA1B-RELA = experiment: as above
Procedure, shortened: as §1

WPMY1-CANX-COX4 = experiment: as above
Procedure, shortened: as §1

WPMY1-GM130-SQSTM1 = experiment: as above
Procedure, shortened: as §1

WPMY1-TP53BP1-CLTA = experiment: as above
Procedure, shortened: as §1

WPMY1-TUBA1B-RELA = experiment: as above
Procedure, shortened: as §1

SMILES	lowest phenotypically active concentration (A549-ACTB-RAB5A [1]) [µM]	lowest phenotypically active concentration (A549-CANX-COX4 [2]) [µM]	lowest phenotypically active concentration (A549-GM130-SQSTM1 [3]) [µM]	lowest phenotypically active concentration (A549-TP53BP1-CLTA [4]) [µM]	lowest phenotypically active concentration (A549-TUBA1B-RELA [5]) [µM]	lowest phenotypically active concentration (HepG2-TP53BP1-CLTA [6]) [µM]	phenotypically active (A549-ACTB-RAB5A [7])	phenotypically active (A549-CANX-COX4 [8])	phenotypically active (A549-GM130-SQSTM1 [9])	phenotypically active (A549-TP53BP1-CLTA [10])	phenotypically active (A549-TUBA1B-RELA [11])	phenotypically active (HepG2-ACTB-RAB5A)	phenotypically active (HepG2-CANX-COX4)	phenotypically active (HepG2-GM130-SQSTM1)	phenotypically active (HepG2-TP53BP1-CLTA [12])	phenotypically active (HepG2-TUBA1B-RELA)	phenotypically active (WPMY1-CANX-COX4)	phenotypically active (WPMY1-GM130-SQSTM1)	phenotypically active (WPMY1-TP53BP1-CLTA)	phenotypically active (WPMY1-TUBA1B-RELA)
COc1cc2c(cc1-c1c(C)noc1C)ncc1[nH]c(=O)n([C@H](C)c3ccccn3)c12 [I-BET 151 dihydrochloride]	1	3	1	3	1	3	1 (active)	1 (active)	1 (active)	1 (active)	1 (active)	1 (active)	1 (active)	1 (active)	1 (active)	1 (active)	1 (active)	1 (active)	1 (active)	1 (active)
Nc1ncnc2c1c(-c1cnc3[nH]ccc3c1)nn2C1CCCC1	≤ 0.3	1	≤ 0.3	≤ 0.3	≤ 0.3	≤ 0.3	1 (active)	1 (active)	1 (active)	1 (active)	1 (active)	1 (active)	1 (active)	1 (active)	1 (active)	1 (active)	1 (active)	1 (active)	1 (active)	1 (active)
CN(C)CC(=O)N1CCC[C@@H](n2nc(-c3ccc(Oc4ccccc4)cc3)c3c(N)ncnc32)C1	1	9	1	9	1	1	1 (active)	1 (active)	1 (active)	1 (active)	1 (active)	1 (active)	1 (active)	1 (active)	1 (active)	1 (active)	1 (active)	1 (active)	1 (active)	1 (active)
O=C1Nc2ccc(F)cc2C1=C1Nc2ccccc2C1=NO [5'-Fluoroindirubinoxime]	1	1	1	1	1	1	1 (active)	1 (active)	1 (active)	1 (active)	1 (active)	1 (active)	1 (active)	1 (active)	1 (active)	1 (active)	1 (active)	1 (active)	1 (active)	1 (active)
COc1ccc2[nH]c(C(=O)c3ccccc3)cc2c1	≤ 0.3	≤ 0.3	≤ 0.3	≤ 0.3	≤ 0.3	≤ 0.3	1 (active)	1 (active)	1 (active)	1 (active)	1 (active)	1 (active)	1 (active)	1 (active)	1 (active)	1 (active)	1 (active)	1 (active)	1 (active)	1 (active)
Cc1ccc(/C(=C/CN2CCCC2)c2cccc(/C=C/C(=O)O)n2)cc1 [acrivastine]	1	9	3	9	1	9	1 (active)	1 (active)	1 (active)	1 (active)	1 (active)	1 (active)	1 (active)	1 (active)	1 (active)	1 (active)	1 (active)	1 (active)	1 (active)	1 (active)
